Assay results as given in PubChem BioAssay (Tox21).
Results filed as inconclusive are left out. Entries that show only a call come without a potency. Some structures have more than one record in an assay (separate samples or runs), and their calls can disagree. Active and inactive are the calls of the source. The call rests on the fitted dose curve; in most records, active means well fitted cell-killing curve with a large enough effect in the repeat runs; inconclusive means weak or mixed curves, or effect the other way; inactive means flat fitted curve, though single readings scatter.

Assay: qHTS assay to identify small molecule agonists of the sonic hedgehog signaling (Shh) pathway - cell viability counter screen (AID 1259366); further: nearly all actives have a fitted effect of over 50% in size
Details: NIH/3T3 Gli1-Luc viability, CellTiter-Fluor, 24 h; series mostly up to 92.4 µM; viability change, negative = cytotoxic: at the top concentration
Description: National Center for Advancing Translational Sciences [NCATS]
NIH Chemical Genomics Center [NCGC]
U.S. Environmental Protection Agency [EPA]
National Institutes of Environmental Health Sciences [NIEHS]
National Toxicology Program [NTP]
U.S. Food and Drug Administration [FDA]
The sonic hedgehog (Shh) pathway is essential for normal embryonic development. Dysregulation of the Shh pathway can cause severe developmental defects in organs. Therefore chemicals that interfere with the pathway are potential developmental toxicants. A cell line designated 3T3Gli1-Luc (DMB/OARSA/CFSAN/FDA, Laurel, MD), a NIH/3T3 derived clone containing stably integrated Gli1-Luc reporter is used to detect chemical interference of the Shh pathway, by changes in the expression of the firefly Luc gene under the control of the Gli1 transcriptional response element. This cell line was used to screen Tox21 libraries for identifying and prioritizing the potential developmental toxicants that interfere Shh pathway. The cytotoxicity of the compounds was tested in parallel by measuring the cell viability using CellTiter-Fluor assay system (Promega, Madison, WI) in the same wells.
Tox21 Assay Protocol Summary:
3T3 Gli1-Luc cells were dispensed at 2,000 per well in 5uL of culture medium into white solid bottom 1536-well plates (Greiner Bio-One, Monroe, NC) using a Multidrop Combi (Thermo Scientific, Waltham, MA) dispenser. The assay plates were incubated at 37 C and 5% CO2 for 4hr, and then 23nL of compounds dissolved in DMSO and positive control were transferred using a Pintool station (Wako, San Diego, CA). The assay plates were incubated at 37C and 5% CO2 for 24hr. For viability read, after 23hr of compound treatment, 1uL of CellTiter-Fluor reagent (Promega Corporation, Madison, WI) was added to each well of the assay plates using Flying Reagent Dispenser (FRD, Aurora Discovery, San Diego, CA) and incubated the assay plates at 37C for 1hr. The fluorescence signal was quantified using a ViewLux plate reader (Perkin Elmer, Shelton, CT).
Potency means the concentration at half of the fitted maximal effect.

Row | SMILES | Potency | viability change, negative = cytotoxic
1 | CN(C)CCC#N | inactive | –
2 | Nc1ccc(N)cc1 | 61.4 µM (active) and inactive | –
3 | Cc1cc(O)ccc1Cl | inactive | –
4 | O=S(=O)(O)OOS(=O)(=O)O | inactive | –
5 | Cc1cccc(C)c1N | inactive | –
6 | Nc1ncc([N+](=O)[O-])s1 | – | -1.09% (inactive)
7 | O=[N+]([O-])c1ccc(Cl)c(Cl)c1 | inactive | –
8 | Nc1ccc([As](=O)(O)O)cc1 | inactive | –
9 | Cc1cccc(N)c1C | inactive | –
10 | COS(=O)(=O)OC | inactive | –
11 | O=C(O)Cc1ccccc1 | inactive | –
12 | OCC(O)CCl (stereo not given) | inactive | –
13 | Clc1cnc(Oc2ccc(Oc3ncc(Cl)cc3Cl)cc2)c(Cl)c1 | inactive | –
14 | CNC(=O)O/N=C/C(C)(C)S(C)=O (stereo not given) | – | -3.79% (inactive)
15 | COc1nc(NC(C)C)nc(NC(C)C)n1 | inactive | –
16 | CNCC(O)c1ccc(O)cc1 (stereo not given) | inactive | –
17 | COP(=S)(OC)Oc1ccc(SC)c(C)c1 | inactive | –
18 | ClC(Cl)c1ccccc1 | inactive | –
19 | C[C@H]1C(=O)O[C@@H]2CCN3CC=C(COC(=O)[C@](C)(O)[C@]1(C)O)[C@H]23 | inactive | –
20 | CNc1cnn(-c2cccc(C(F)(F)F)c2)c(=O)c1Cl | inactive | –

Row | SMILES | Potency | viability change, negative = cytotoxic
21 | N#Cc1cccc(C#N)c1 | inactive | –
22 | CC(C)(C)C(=O)CCl | inactive | –
23 | Sc1ccccc1 | inactive | –
24 | O=C/C=C/c1ccccc1 | inactive | –
25 | Cc1ccc(N)cc1 | inactive | –
26 | Nc1cc(Cl)cc(Cl)c1 | inactive | –
27 | NNc1ccccc1 | inactive | –
28 | Oc1c(Br)cc(Br)cc1Br | inactive | –
29 | ClCCOCCCl | inactive | –
30 | CC(=O)C1CCOC1=O (stereo not given) | inactive | –
31 | CC(=O)/C=C/c1ccccc1 | inactive | –
32 | CCOP(=S)(OCC)Oc1ccc([N+](=O)[O-])cc1 | inactive | –
33 | CN(C)NC(=O)CCC(=O)O | inactive | –
34 | FC(F)(F)c1ccc(Cl)cc1 | inactive | –
35 | C=CC(=O)OCC(CC)CCCC (stereo not given) | inactive | –
36 | O=C(O)CCCc1ccc(N(CCCl)CCCl)cc1 | inactive | –
37 | CCOP(=S)(OCC)Oc1cc(C)nc(C(C)C)n1 | inactive | –
38 | C=CCN=C=S | inactive | –
39 | Cc1ccc(O)c(C)c1 | inactive | –
40 | Oc1ccc(Cl)cc1 | inactive | –
